Compounds without any hit were thinned out: in the full panel of roughly 83,000, 20% have a hit.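 Percent growth is the endpoint: 0 to 100 indicates growth inhibition (40 means 60% inhibition), 0 means no net growth, and negative values indicate cell death.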 Unmarked numbers belong to inactive results. Active and inactive are the calls of the source. How the source made its calls: active means growth percent below 10; inactive means the rest.
Columns and labels:
Experiment in all cases: NCI-60 one-dose screen, 48 h (100 = growth as untreated, 0 = no growth, -100 = all killed)
Conditions in all cases: 10 µM unless noted
[1] = tested on: HCT-15 colon
[2] = tested on: HT29 colon
[3] = tested on: SNB-75 CNS
[4] = tested on: SNB-19 CNS
[5] = tested on: U251 CNS
[6] = tested on: PC-3 prostate
[7] = tested on: SK-MEL-5 melanoma
[8] = tested on: UACC-62 melanoma
[9] = tested on: LOX IMVI melanoma
[10] = tested on: SK-MEL-28 melanoma

SMILES	growth [1]	growth [2]	growth [3]	growth [4]	growth [5]	growth [6]	growth [7]	growth [8]	growth [9]	growth [10]
COc1cc(/C=C/c2cc(/C=C/c3ccc(O)c(OC)c3)n(C(=O)Nc3ccc(Cl)cc3)n2)ccc1O	7.86% (active)	-11.1% (active)	18.7%	9.25% (active)	4.31% (active)	4.24% (active)	-29.7% (active)	4.06% (active)	3.04% (active)	12.7%
COC(=O)[C@]1(C)CCC[C@]2(C)[C@H]3C[C@@H]4[C@H]5[C@@H]6CC/C(=N\OCC/C(N)=N/O)[C@H]5[C@@]3(CC[C@H]21)CC4(C(C)C)O6	36.6%	74.2%	66.9%	89.4%	68.4%	47.5%	73.2%	58.5%	69%	88.9%
Nc1c(Br)cc2c(c1Br)Cc1cc([N+](=O)[O-])ccc1-2	104%	110%	75.3%	94.5%	95.5%	87.9%	91.4%	89.1%	102%	113%
COc1ccc(C(=O)Nc2ncc(Cc3ccc(Cl)cc3)s2)cc1	8.72% (active)	6.03% (active)	20%	23.9%	25.2%	22.7%	-1.16% (active)	33.5%	19.8%	52.3%
COc1ccc(NC(=O)c2ccc(Nc3ncnc4c3cnn4-c3cccc(F)c3)cc2)cc1	102%	104%	93.9%	94.7%	103%	96.3%	98.4%	94.8%	96%	113%
COc1ccc(Cl)cc1Nc1nc(C(F)(F)F)ccc1C(=O)N/N=C/c1ccc([N+](=O)[O-])cc1	3.38% (active)	2.62% (active)	29.5%	22.9%	-27% (active)	-5.64% (active)	-17.7% (active)	17.3%	-32.8% (active)	22.8%
Cc1cccc(NC(=O)Cn2cc(CN3CCN(c4ccnc5cc(Cl)ccc45)CC3)nn2)c1	88.8%	98.5%	75%	89.6%	93%	63.3%	68.8%	73%	81.6%	102%
COc1cc(/C=C/c2cn[nH]c2-c2ccc(C)cc2)cc(OC)c1OC	23%	6.79% (active)	29.5%	48.2%	22.6%	28.2%	12%	32.8%	40.6%	56.8%
CCn1cc(C(=O)N/N=C/c2cccc(F)c2)c(=O)c2cc(F)c(N3CCNC(C)C3)c(F)c21 (stereo not given)	-81.8% (active)	-87.2% (active)	90.1%	-59.4% (active)	-74.3% (active)	69.6%	52.6%	64.8%	-90.9% (active)	-64.3% (active)
CCN1C2CCC1/C(=C\c1ccccc1)C(=O)/C2=C/c1ccccc1	38.5%	42.3%	50.6%	65.5%	24.5%	47.7%	56.6%	40.1%	25.2%	77.1%
Nc1c(Cl)cc(/C=C2\C=Cc3ccccc32)cc1Cl	100%	97.6%	86.1%	114%	108%	90.6%	105%	106%	89.7%	114%
COCC(=O)Oc1cc(-c2ccc(C)cc2C)c(OC(=O)COC)c(-c2ccc(C)cc2C)c1	10.2%	34.3%	80.4%	60.9%	46.7%	43.4%	13.7%	45.1%	35.6%	87.9%
COC(=O)c1ccc2c(c1)c1c(C)c3cnccc3c(C)c1n2C	-8.77% (active)	-10.9% (active)	8.05% (active)	-1.59% (active)	-16.5% (active)	5.43% (active)	-91.3% (active)	-82.3% (active)	-55% (active)	-54.5% (active)
CC1=C(Cl)C(=O)c2cc(C)ccc2C1=O	100%	103%	88.9%	106%	96.2%	89.6%	101%	96%	100%	94.9%
CCCC(O)Cn1ncc(C(=O)OCC)c1NC(=O)NCc1cccc(C(F)(F)F)c1 (stereo not given)	104%	85.9%	101%	104%	105%	64.7%	93.6%	80.1%	87.5%	105%
CCN(CC)CCOc1ccc(Nc2ncc3cc(-c4c(Cl)cccc4Cl)c(=O)n(CCOC)c3n2)cc1	12.9%	-22.6% (active)	-39.9% (active)	18.4%	0.141% (active)	60%	13.6%	32.1%	-77.6% (active)	36.9%
C/C(=C(\c1ccc(OCCN2CCCCCC2)cc1)c1ccc(OC(=O)c2ccccc2)cc1)c1ccc(Cl)cc1	7.21% (active)	1.67% (active)	73.7%	57.9%	29.8%	33.8%	55.6%	28.4%	-38.9% (active)	51.7%
C[N+]1=C(/C=C/c2ccccc2Cl)C(C)(C)c2ccccc21	101%	91.4%	95.5%	107%	84.2%	83.5%	92.2%	91.9%	85.5%	103%
COc1ccc(C(c2cc(OC)c(OC)c(OC)c2)N2CCCCC2)cc1 (stereo not given)	20.6%	7.93% (active)	26.6%	30.4%	26.1%	25.1%	29.5%	18.2%	36.3%	47.2%
CS(=O)(=O)Nc1cc(-c2ccc3ncnc(Nc4ccc(F)c(Cl)c4)c3c2)ccc1Cl	41.3%	34.8%	30.5%	57.6%	42.4%	36.8%	28.8%	53.8%	37.9%	57.1%
Cc1cc2oc(/C=C/c3ccccc3)cc(=O)c2c(C)c1Cl	95.7%	107%	116%	89.8%	94.3%	96.7%	96%	90.5%	109%	94.6%

SMILES	growth [1]	growth [2]	growth [3]	growth [4]	growth [5]	growth [6]	growth [7]	growth [8]	growth [9]	growth [10]
CCN(CC)CCn1c2ccc(OC)cc2c2sc3cc(O)ccc3c(=O)c21	18.7%	15.1%	78.8%	25.8%	27.4%	32%	76.1%	54.8%	-30.4% (active)	68.8%
C1CCC(N2CN3c4nonc4N4CN(C5CCCCC5)CN5c6nonc6N(C2)C3C45)CC1 (stereo not given)	84.5%	105%	88.7%	102%	93.3%	87.9%	93.5%	88.7%	98.9%	101%
CN(C)CCCNC(=O)c1cncnc1Nc1ccc2c(ccn2Cc2cccc(F)c2)c1	63.2%	39.1%	78%	92.5%	68.9%	86%	91.4%	100%	76.7%	89.6%
COc1ccc(-c2nc3ccc(C)cc3c3c2c(=O)n(C)c(=O)n3C)cc1OC	108%	108%	92.9%	98.7%	96.9%	97.5%	103%	89.5%	95.6%	112%
COc1ccc(-c2cc(-c3cccnc3)nc3sc4c(N)c(C(C)=O)c(-c5ccccc5)nc4c23)cc1OC	73.6%	52.5%	63.5%	86%	55.6%	54.9%	39.4%	75.5%	75.5%	70%
COc1ccc(-c2nc3c(c(-c4ccc(Cl)cc4)nn3-c3ccccc3)c(-c3ccccc3)c2C#N)cc1	109%	101%	85.7%	103%	99.6%	91.3%	100%	98.5%	101%	108%
C=CC(CC(c1ccccc1)(c1ccccc1)c1ccccc1)N(CC)CC (stereo not given)	41.4%	16.2%	68.1%	98.3%	62%	44.9%	13.5%	44.2%	71.6%	61.6%
O=C(O)c1cn(C2CC2)c2cc(N3CCN(C(=O)N/N=C/c4cccc5ccccc45)CC3)c(F)cc2c1=O	97.9%	105%	97%	85.9%	100%	105%	94%	88.7%	67.8%	98.1%
C/C(Cc1ccc(Cl)cc1)=C(\c1ccc(OCCN2CCCCCC2)cc1)c1ccc(OC(=O)c2ccccc2)cc1	14.1%	6.24% (active)	77.3%	50.3%	37.8%	19.4%	35.3%	-3.38% (active)	-21.8% (active)	-1.89% (active)
COc1ccc(N/N=C/c2cn(-c3ccc(C(=O)O)cc3)nc2-c2cc3ccccc3oc2=O)cc1	30%	63.1%	82.1%	75.9%	107%	63.5%	39.5%	22.6%	25.7%	69.5%
Cc1cc(=O)oc2cc(Oc3nc(Br)cn4c(Br)cnc34)ccc12	95.6%	99.9%	-2.07% (active)	74.6%	47.6%	82.1%	40.3%	85.2%	74.3%	104%
c1ccc(-c2c(-c3ccccc3)[n+](Cc3ccc4ccccc4c3)cn2Cc2ccc3ccccc3c2)cc1	-93.3% (active)	-89.9% (active)	-67.6% (active)	-66.4% (active)	-90% (active)	-91.8% (active)	-100% (active)	-73.2% (active)	-99.5% (active)	-91.5% (active)
CN(C)CCCn1c2c(c3ccncc3c1=O)C(=O)c1ccccc1-2	2.9% (active)	2.14% (active)	21%	1.91% (active)	0.267% (active)	-18.5% (active)	-94.3% (active)	-56.7% (active)	-42.3% (active)	-43.1% (active)
CCOC(=O)c1nnn(-c2no[n+]([O-])c2-c2ccc(OC)cc2)c1COc1cccc2cccnc12	22.2%	3.79% (active)	73.1%	25.2%	14.9%	34.2%	-22.4% (active)	8.44% (active)	-43.1% (active)	58.2%
O=c1cc(CP(=O)(O)O)c2cc(O)c(-c3ccccc3)cc2o1	101%	108%	83.8%	96.8%	100%	98.6%	98.1%	97.8%	99.5%	104%
COC(=O)[C@@]12CC=C(C)[C@]3(C[C@H](c4ccoc4)OC3=O)[C@H]1C=C[C@@H](O)[C@@]2(O)C(=O)OC	108%	84.7%	88.9%	105%	97.9%	95.6%	107%	92.8%	97.5%	105%
Cc1nn(-c2ccc([N+](=O)[O-])cc2)c2ncnc(N/N=C/c3ccccc3O)c12	26.2%	30.1%	37.9%	18%	11.4%	27%	-42% (active)	-11.3% (active)	6.25% (active)	22%
C=C1C(=O)O[C@H]2[C@H]1CC/C(COC(=O)NCc1ccc(Cn3c(=O)sn(-c4ccccc4)c3=O)cc1)=C\CC[C@@]1(C)O[C@@H]21	32.4%	20.1%	9.33% (active)	92.4%	40.4%	64%	95.1%	48.2%	6.38% (active)	47%
CCN(CC)c1ccc(-c2cc(-c3cc(OC)c(OC)c(OC)c3)nc(N3CCC(O)CC3)c2C#N)cc1	-36.7% (active)	-32.7% (active)	-41.5% (active)	15.4%	-32.5% (active)	13.1%	-99.4% (active)	-49.9% (active)	-27.8% (active)	-46.6% (active)
CCOC(=O)c1ccc[nH]1	93.9%	106%	84.2%	99.4%	96.6%	91.8%	98.4%	103%	94.1%	115%
C#COc1cccc(Nc2ncnc3cc(NC(=O)[C@H](C)Cl)ccc23)c1	9.91% [6.25 µM] (active)	1.38% [6.25 µM] (active)	3.55% [6.25 µM] (active)	19.3% [6.25 µM]	3.14% [6.25 µM] (active)	95.3% [6.25 µM]	9.1% [6.25 µM] (active)	22.1% [6.25 µM]	5.47% [6.25 µM] (active)	29.4% [6.25 µM]

Reference: PubChem BioAssay (NCI)
